VP16 counter: counter-screen for ROR gamma inhibitors: Gal4-VP16 reporter; Drosophila S2 Gal4-VP16 UAS-luciferase, luminescence, 20 h; 310,000 tested, 3.5% active; Potency, µM (highest dose often 53.6 µM), for inactives: at the top dose activity, negative = inhibition, most hits filed as inhibitors;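 further: Gal4-VP16 expression switched on by copper sulfate through the metallothionein promoter; on the % scale 0 is the no-effect control and ±100 the full control effect; nearly all actives have a fitted effect of over 50% in size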
MCF10A rerep: induces DNA re-replication in MCF 10a normal breast cells | MCF 10A DNA re-replication, Hoechst nuclear intensity, 48 h | 350,000 tested, 2.9% active | Potency, µM (highest dose often 46.1 µM), without a hit: at the top dose activity, positive = re-replication, actives largely listed as activators; further: % of control where 0% means no effect; nearly all actives have a fitted effect of over 50% in size
SW480 rereplic: induces DNA re-replication in SW480 colon adenocarcinoma cells | SW480 DNA re-replication, Hoechst DNA content imaging, 48 h | Potency, µM (highest dose often 46.1 µM), for the others: at the top dose re-replication activation, usual class: activators | 340,000 tested, 1.8% active | AID 624297; further: % of control where 0% means no effect; nearly all actives have a fitted effect of over 55% in size
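Treated cells incubate 48 hr (37 C, 5% CO2), are stained 40 min with Hoechst, and nuclear fluorescence is enumerated; a rise in nuclei with high DNA signal marks re-replication.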
RORg inh: inhibitors of mouse ROR gamma transcriptional activity; 310,000 tested, 5.4% active; Drosophila S2 Gal4-RORgamma UAS-luciferase reporter, 20 h; Potency, µM (highest dose often 53.6 µM), inactives show at the top dose activity change, negative = inhibition, most hits filed as inhibitors; P51450; further: on the % scale 0 is the no-effect control and ±100 the full control effect; nearly all actives have a fitted effect of over 60% in size
Target sequence (P51450 whole entry, looked up, the tested form may be a part): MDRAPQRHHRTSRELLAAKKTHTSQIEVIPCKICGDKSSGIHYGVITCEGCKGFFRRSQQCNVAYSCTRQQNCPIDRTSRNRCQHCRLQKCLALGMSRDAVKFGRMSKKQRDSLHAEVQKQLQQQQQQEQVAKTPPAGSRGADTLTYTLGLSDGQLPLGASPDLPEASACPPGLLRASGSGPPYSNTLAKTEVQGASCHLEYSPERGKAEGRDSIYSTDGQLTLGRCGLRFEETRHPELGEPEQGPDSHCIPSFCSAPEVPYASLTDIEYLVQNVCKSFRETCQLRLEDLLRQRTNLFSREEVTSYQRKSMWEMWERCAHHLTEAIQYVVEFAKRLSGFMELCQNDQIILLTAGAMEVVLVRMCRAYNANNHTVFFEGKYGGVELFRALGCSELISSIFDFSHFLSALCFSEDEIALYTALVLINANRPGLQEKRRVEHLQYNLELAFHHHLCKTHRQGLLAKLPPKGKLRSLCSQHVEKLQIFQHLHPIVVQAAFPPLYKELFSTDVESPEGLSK
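ROR gamma transcriptional activity was tracked as Gal4-UAS luciferase output in stably transfected Drosophila Schneider cells, with compound added 1 hr before 700 uM copper sulfate induction and a 20 hr ambient-temperature incubation.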
ELG1 DNA repair: blocks ELG1-dependent DNA repair in HEK293T cells; AID 504467; HEK293T ELG1-luciferase reporter, luminescence, 16 h; DNA damage induced by 5-fluorouridine; Potency, µM (series often up to 46.1 µM), inactives show at the highest dose activity change, negative = inhibition, actives largely listed as inhibitors; 330,000 tested, 2.3% active; further: on the % scale 0 is the no-effect control and ±100 the full control effect; nearly all actives have a fitted effect of over 55% in size
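In this reporter screen, reduction of luminescence relative to DMSO vehicle indicated activity. Compounds and 5-fluorouridine were added together to 2,000 cells per well, incubated for 16 hr at 37 °C, then developed with ONE-Glo.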
An asterisk follows results filed as active; ? = inconclusive; nt = no result given; [ ] = remark or other dose. Compounds with a hit are over-represented: about 10% of the library has one in this group of screens. The call rests on the fitted dose curve; in most records, active means well fitted curve in the direction sought with a large enough effect; inconclusive means small, poorly fitted or top-dose-only effect, or another doubt; inactive means no such curve, though single readings can be large; an effect the other way counts as inactive or inconclusive. Potency means the concentration at half of the fitted maximal effect.

SMILES	VP16 counter	MCF10A rerep	SW480 rereplic	RORg inh	ELG1 DNA repair
Cc1ccoc1C(=O)Nc1ccc(CC(=O)O)cc1	?	-1%	-2%	0.5µM*	?
C[C@H](NC(=O)CNC(=O)[C@@H](NC(=O)[C@H](Cc1ccccc1)NC(=O)CNC(=O)CNC(=O)[C@@H](N)Cc1ccccc1)[C@@H](C)O)C(=O)N[C@@H](CCCN=C(N)N)C(=O)N[C@@H](CCCCN)C(=O)N[C@@H](CO)C(=O)N[C@@H](C)C(=O)N[C@@H](CCCN=C(N)N)C(=O)N[C@@H](CCCCN)C(N)=O	-10%	nt	nt	19%	nt
COc1ccc(N2CCN(C3CCCN(Cc4cccc(C(C)=O)c4)C3)CC2)cc1 (stereo unspecified)	2%	23µM*	-16%	5%	1%
CC(=O)c1c(C)[nH]c(C(=O)OCC(=O)Nc2cccc(S(=O)(=O)N(C)C)c2)c1C	-11%	15%	3%	3%	13µM*
Cn1c(=O)c2c(nc(CN3CCN(Cc4ccccc4)CC3)n2Cc2ccc(Cl)cc2)n(C)c1=O	-20%	?	?	?	21µM*
CCOC(=O)Cc1csc(NC(=O)Nc2ccc(F)cc2)n1	5%	-1%	-3%	-3%	7.3µM*
Clc1cnc(N/N=C/c2ccco2)c(Cl)c1	13µM*	-2%	nt	5.6µM*	?
CCn1cc(C(=O)NCCC(=O)NCCCO)c(=O)c2cc3c(cc21)OCO3	3%	2%	-1%	-4%	2%
COCCn1c(SCC(=O)N2CC(C)OC(C)C2)nc2c([nH]c3ccccc32)c1=O (stereo unspecified)	-8%	9%	1%	-15%	-9%
CSc1ccccc1NC(=O)CN(C)C(=O)c1ccc(NC(=O)c2cccs2)cc1	nt	13%	-9%	nt	21µM*
COc1cc(OC)cc(C(=O)OCC(=O)c2cc(C)n(CC3CCCO3)c2C)c1 (stereo unspecified)	nt	-5%	3%	nt	17%
CC(C)OC(=O)c1ccc(NC(=O)CSc2nc3ncccc3[nH]2)cc1	?	?	?	24%	-21%
CCc1ccccc1NNC(=O)c1cc(C)on1	-4%	?	-3%	-1%	3%
COc1ccc(Oc2ccc(C(F)(F)F)cc2NC(=O)CC(CC(=O)O)c2ccccc2)cc1 (stereo unspecified)	8%	0%	-5%	18%	-4%
O=C(N/N=C/c1cc(Br)ccc1O)C(=O)Nc1ccccc1OC(F)(F)C(F)F	2.8µM*	?	?	0.79µM*	-12%
Cc1ccsc1/C=N/NC(=O)c1ccc(Cn2cc(Br)cn2)o1	?	5%	-610%	13µM*	-8%
Cc1ccc(C2C=C(c3ccccc3OC(F)F)Nc3ncnn32)cc1 (stereo unspecified)	-4%	14%	-206%	-29%	-10%
O=C(NCC(c1ccco1)N1CCCC1)c1cn(-c2ccccc2)nc1-c1ccc(F)cc1 (stereo unspecified)	nt	21µM*	?	nt	?
Cc1cccc(C(=O)N[C@H](C(=O)Nc2ncc(C)s2)C(C)C)c1	-16%	25%	?	-7%	?
CCNC(=S)N/N=C/c1ccccc1[N+](=O)[O-]	?	-7%	-3%	4.5µM*	5%
O=c1[nH]cnc2scc(-c3ccc(Br)cc3)c12	2%	-6%	-1%	-7%	2%
O=Nc1nc2ncccn2c1-c1ccccc1	nt	13µM*	9.2µM*	nt	nt
N=C1/C(=C\c2ccc(-c3cccc(C(=O)O)c3)o2)C(=O)N=C2SC=C(c3ccccc3)N12	3%	3.3µM*	8.2µM*	20%	?
O=C1/C(=C/c2ccc(F)cc2)SC(=S)N1CC(=O)N1CCCCC1c1cccnc1 (stereo unspecified)	4%	-4%	-11%	2%	?
Cc1cc(C(=O)NNc2ccccc2F)no1	5%	9.2µM*	18%	-6%	6.5µM*
SMILES	VP16 counter	MCF10A rerep	SW480 rereplic	RORg inh	ELG1 DNA repair
O=C(N/N=C/c1cn(-c2ccccc2)nc1-c1ccccc1)c1ccco1	10µM*	26%	17%	6.3µM*	-10%
COc1ccc(NC(=S)NCc2ccccc2Cl)c(OC)c1	7.1µM*	7%	-4%	13µM*	?
O=C(/C=C/c1ccco1)Nc1nc(-c2ccccn2)cs1	11µM*	137%	?	2.8µM*	?
CCOC(=O)c1nc(Nc2ccc(Nc3ccccc3)cc2)c2ccccc2n1	-5%	?	-4%	37%	7.3µM*
COc1ccc(-c2ccc(C#N)c(SCC(=O)Nc3sc4c(c3C#N)CCC4)n2)cc1	-9%	?	3.3µM*	-1%	14%
CCOc1cc(/C=C2\SC(=N)N(c3nonc3N)C2=O)ccc1OCC(N)=O	-7%	?	nt	?	4%
Cc1ccc(S(=O)(=O)N2CCN(c3ccnc4cc(Cl)ccc34)CC2)cc1C	?	2%	0%	16%	?
COC(=O)c1ccc(-c2noc(CN(Cc3nccn3C)C(C)C)n2)cc1	-6%	13%	0%	10µM*	-4%
O=C1c2cccc3cccc(c23)C(=O)N1CCN1CCN(CC(O)COCc2ccc(Cl)cc2)CC1 (stereo unspecified)	?	?	nt	-12%	21µM*
Cc1ccc(NC(=O)NC2CCCCC2)c(C)c1	10%	-1%	0%	14%	22%
Cc1ccnn1-c1ccc(C(=O)N2CCCN(S(=O)(=O)c3ccc(F)cc3)CC2)cc1	nt	-3%	-4%	nt	-13%
CCc1nnc(NC(=O)c2cccc(S(=O)(=O)N(C)c3ccccc3)c2)s1	5%	6%	5%	-15%	-14%
C/C(=N\NC(=S)NCc1ccccc1)c1ccc2c(c1)OCCO2	8.9µM*	19%	-5%	2.8µM*	?
CCOc1ccc2[nH]c3c(N4CCN(c5ccccn5)CC4)ncnc3c2c1	?	12%	?	5%	16µM*
Cn1c2ccccc2c2nnc(SCC(=O)NCc3ccoc3)nc21	2%	-1%	-1%	-6%	-1%
Cc1ccc(NC(=O)[C@H](C)NC(=O)C2CCN(C(=O)[C@H](CC(C)C)NC(=O)OC(C)(C)C)CC2)cc1	5%	12%	7%	2%	-1%
COc1cccc(NC(=O)CN(C)C(=O)c2ccc(NC(=O)CC3SC(N4CCCC4)=NC3=O)cc2)c1 (stereo unspecified)	nt	2%	-7%	nt	nt
Clc1ccccc1Cn1nnc2ccccc21	15%	5%	-2%	5%	13%
CC(NC(=O)c1ccco1)c1nc(-c2ccccc2Cl)no1 (stereo unspecified)	-15%	4%	-1%	-2%	-1%
Cc1ccccc1NC(=O)/C(C#N)=C/c1ccsc1	?	?	0%	-23%	?
C=CCn1c(-c2sc3nc(C)cc(C)c3c2N)n[nH]c1=S	-4%	9.2µM*	26%	?	?
O=C(Nc1ccc(N2CCOCC2)cc1)c1cnsn1	1.8µM*	-2%	1%	2µM*	?
Cc1cccc(C)c1NC(=O)/C(C#N)=C/c1ccsc1	?	?	1.5µM*	?	11%

High-throughput results (PubChem)
